PubChem BioAssay (Tox21)
Records with an inconclusive call do not appear. The source made the active and inactive calls. Unless noted, calls come from the whole dose curve; as a rule, active = well fitted curve in the direction sought with a large enough effect in the repeat runs; inconclusive = weak or mixed curves; inactive = no such curve, though single readings can be large; an effect the other way counts as inactive or inconclusive.

Key:
[1] = qHTS assay to identify small molecule agonists of H2AX (AID 1224845; active = well fitted activation curve with a large enough effect in the signal ratio in the repeat runs, not every such curve was filed as active; the % refers to the signal ratio)
Summary of the method: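 Wild-type CHO-K1 cells plated overnight, then exposed 3 hr at 37C to compounds at 15 concentrations (0.76% DMSO). Lysed, then HTRF anti-pH2AX(S139)-cryptate/anti-H2AX-d2 detection after 24 hr at room temperature; emissions 665 and 620 nm.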

[2] = qHTS assay to identify small molecule agonists of the hypoxia (HIF-1) signaling pathway (AID 1224846; active = well fitted activation curve with a large enough effect in the signal ratio in the repeat runs, not every such curve was filed as active; the % refers to the signal ratio)
Summary of the method: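 ME-180 HRE-bla reporter cells; compounds in DMSO, 17 h at 37C; read-out beta-lactamase via CCF4-AM FRET.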

[3] = qHTS assay to identify small molecule agonists of H2AX - cell viability counter screen (AID 1224847; calls by dose curve; note: top concentration of the series differs between compounds; nearly all actives have a fitted effect of over 30% in size)
Summary of the method: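 After overnight plating of 1000 CHO-K1 cells per well, a 15-concentration compound series was applied for 3 hr at 37C. Luminescence from CellTiter-Glo, read following 30 min at room temperature, reflected cell viability.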

[4] = qHTS RealTime-Glo MT Cell Viability Assay in HepG2 cells - 24 hour (AID 1224867); note: nearly all actives have a fitted effect of over 50% in size
Summary of the method: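 Cell number in HepG2 cultures estimated from NanoLuc luminescence generated by metabolic reduction of a prosubstrate by living cells. The homogeneous, nonlytic format allowed repeated reads at 0, 8, 16, 24, 32 and 40 h of compound exposure.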

[5] = qHTS RealTime-Glo MT Cell Viability Assay in HEK293 cells - 32 hour (AID 1224868); note: top concentration of the series differs between compounds; nearly all actives have a fitted effect of over 50% in size
Summary of the method: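 Homogeneous bioluminescent viability format in HEK293 cells (600 cells/well). Following 5 h at 37 C/5% CO2, 23 nL compound was pintooled; the signal was measured repeatedly during 40 h incubation.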

[6] = A CellTox Green Cytotoxicity Assay to monitor cytotoxicity in HEK293 cells - 0 hour (AID 1224869); note: nearly all actives have a fitted effect of over 50% in size
Summary of the method: (§1)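 Real-time, in one plate: 600 HEK293 cells/well with dead-cell DNA dye, pinned compound after 5 h, 37 C incubation over 40 h; viable cells give no appreciable fluorescence.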

[7] = qHTS RealTime-Glo MT Cell Viability Assay in HepG2 cells - 40 hour (AID 1224870); note: nearly all actives have a fitted effect of over 50% in size
Summary of the method: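 HepG2 cells mixed with RealTime-Glo MT reagents (NanoLuc plus cell-permeant prosubstrate) were seeded at 600 cells/well, incubated 5 h at 37 C/5% CO2, then pinned with compounds in DMSO; nonlytic luminescence tracked viability during 40 h treatment.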

[8] = A CellTox Green Cytotoxicity Assay to monitor cytotoxicity in HEK293 cells - 40 hour (AID 1224871); note: nearly all actives have a fitted effect of over 45% in size; note: potency is the fitted concentration of half-maximal effect
Summary of the method: as §1

[9] = qHTS assay to identify small molecule antagonists of the estrogen related receptor (ERR) signaling pathway from Tox21 library (AID 1224848); note: nearly all actives have a fitted effect of over 50% in size
Summary of the method: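 Tox21 10K compounds in DMSO tested for ERR pathway antagonism in NTP's ERR cell line; 18 h, 37 C exposure; ONE-Glo luminescence.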

[10] = qHTS assay to identify small molecule agonists of the estrogen related receptor (ERR) signaling pathway from Tox21 library (AID 1224849; calls by dose curve; note: nearly all actives have a fitted effect of over 15% in size); conditions: ERR reporter cell line, ONE-Glo luciferase, 18 h
Summary of the method: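 Luciferase activity in ERR pathway reporter cells served as the agonist readout; exposure lasted 18 h at 37 C, with ONE-Glo detection after 30 min at room temperature.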
% is set by controls: 0 for no effect and ±100 for the full control effect.

C=Cc1cccc(C)c1
inactive: Potency [1] | Potency [2] | Potency [3] | Potency [4] | Potency [5] | Potency [6] | Potency [7] | Potency [8]

C=CC(C)(CCC=C(C)C)OC=O (stereo not given)
inactive: Potency [1] | Potency [2] | Potency [3] | Potency [9] | activity change, positive = activation ([10]; at 92.4 µM (top of the series)) 1.64% | Potency [4] | Potency [6] | Potency [7] | Potency [8]

NC[C@H]1O[C@H](O[C@H]2[C@H](O[C@@H]3O[C@H](CO)[C@@H](O)[C@H]3O)C(O)[C@H](N)C[C@@H]2N)[C@H](N)[C@@H](O)[C@@H]1O (stereo not given in full)
inactive: activation (H2AX phosphorylation) [1] -1.16% [at 14 µM] | activation [2] -1.07% [at 7.01 µM] | activity change, negative = cytotoxicity [3] -3.49% [at 14 µM] | activity change, negative = cytotoxicity [4] -0.277% [at 6.97 µM] | activity change, negative = cytotoxic [5] 4.84% [at 6.97 µM] | cytotoxicity [6] -7.77% [at 6.97 µM] | activity change, negative = cytotoxic [7] 0.986% [at 6.97 µM] | cytotoxicity increase [8] -12.4% [at 6.97 µM]

CC1=CCC(=C(C)C)CC1
inactive: Potency [1] | Potency [2] | Potency [3] | Potency [4] | Potency [5] | Potency [6] | Potency [7] | Potency [8]

CCC(C)[O-].CCC(C)[O-].CCOC(=O)/C=C(/C)[O-].[Al+3]
inactive: Potency [1] | Potency [2] | Potency [3] | Potency [4] | Potency [5] | Potency [6] | Potency [7] | Potency [8]

CCCC(=O)OC(C)(C)Cc1ccccc1
inactive: Potency [1] | Potency [2] | Potency [3] | Potency [4] | Potency [5] | Potency [6] | Potency [7]
active: Potency [8] 24.5 µM

Cc1c(N)cccc1C(F)(F)F
inactive: Potency [1] | Potency [2] | Potency [3] | Potency [9] | activity change, positive = activation ([10]; at 42.5 µM (top of the series)) 6.86% | Potency [4] | Potency [6] | Potency [7] | Potency [8]

Cc1c(C)c2c(c(C)c1OC(=O)c1cccnc1)CC[C@@](C)(CCC[C@H](C)CCC[C@H](C)CCCC(C)C)O2
inactive: Potency [1] | Potency [2] | Potency [3] | Potency [9] | activity change, positive = activation ([10]; at 42.5 µM (top of the series)) 3.86% | Potency [4] | Potency [6] | Potency [7] | Potency [8]

C[C@H]1NCc2cc(-c3ccc4c(=O)c(C(=O)O)cn(C5CC5)c4c3OC(F)F)ccc21
inactive: activation (H2AX phosphorylation) [1] 4.25% [at 31.6 µM] | activation [2] 0.068% [at 15.8 µM] | activity change, negative = cytotoxicity [3] 0.563% [at 31.6 µM] | activity change, negative = cytotoxicity [4] -15.8% [at 15.8 µM] | activity change, negative = cytotoxic [5] -6.15% [at 15.8 µM] | cytotoxicity [6] 0.0457% [at 15.8 µM] | activity change, negative = cytotoxic [7] -10.9% [at 15.8 µM] | cytotoxicity increase [8] -4.15% [at 15.8 µM]

C[C@@H](O)[C@H](N)C(=O)O
inactive: activation (H2AX phosphorylation) [1] 0.0265% [at 31.6 µM] | activation [2] -0.487% [at 15.8 µM] | activity change, negative = cytotoxicity [3] -4.33% [at 31.6 µM] | activity change, negative = cytotoxicity [4] 0.0975% [at 15.8 µM] | activity change, negative = cytotoxic [5] 0.135% [at 15.8 µM] | cytotoxicity [6] -4.33% [at 15.8 µM] | activity change, negative = cytotoxic [7] -3.3% [at 15.8 µM] | cytotoxicity increase [8] -7.08% [at 15.8 µM]

COc1ccc(NC(=O)CC(C)=O)cc1
inactive: Potency [1] | Potency [2] | Potency [3] | Potency [4] | Potency [5] | Potency [6] | Potency [7]

COc1cccc(OC)c1C(=O)O
inactive: Potency [1] | Potency [2] | Potency [3] | Potency [4] | Potency [5] | Potency [6] | Potency [7]

CCCC1CCC(=O)CC1
inactive: Potency [1] | Potency [2] | Potency [3] | Potency [4] | Potency [5] | Potency [6] | Potency [7] | Potency [8]
